The results in this text go back to PubChem BioAssay (NCI).

Each structure is given as a SMILES string. About 83,000 compounds went through this panel and 20% of them were active in at least one assay; those are over-represented in the sample as a whole.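 Note: values are percent growth. 100 is the growth of untreated cells, values between 100 and 0 indicate rising inhibition; between -100 and 0 indicates cell death.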 Values without a mark were called inactive. The source made the active and inactive calls.

This assay deals with KM12 colon. Put plainly: NCI-60 one-dose screen, 48 h (100 = growth as untreated, 0 = no growth, -100 = all killed). The settings on record: 10 µM unless noted. On the procedure: Growth inhibition of the KM12 human tumor cell line is measured as a screen for anti-cancer activity. Cells are grown in 96 well plates and exposed to the test compound for 48 hours. Compounds are tested at a single concentration, which is 10^-5 M for most compounds. The reported endpoint is percent growth (GI% or GIPRCNT), where numbers from 0 - 100% represent growth inhibition, and numbers from -100% - 0 represent cell death. For example, a value of 40 represents 60% growth inhibition. A value of 0 means no net growth occurred over the course of the experiment. A value of -40 indicates 40% of cells at the beginning of the experiment died by the end of the experiment. A value of -100 means all cells are dead at the end of the experiment.
NCI-60 Human Tumor Cell Lines Screen was performed using the standard one-dose NCI protocol, which is described in more detail at https://dtp.cancer.gov/discovery_development/nci-60/default.htm.
Compounds with GIPRCNT values below 10 were considered active. Activity score was based on GIPRCNT using the following formula: […]
Score is 0 for GIPRCNT values of 100 or above, 50 for GIPRCNT values of 0, and 100 for GIPRCNT values of -100.
For the compound `C/C(=N\Nc1ccc([N+](=O)[O-])cn1)c1ccc(N)cc1`, the growth is 95.5%. Then `O=C(Nc1cccc(-n2ccc3c(NC(=O)c4ccccc4)nccc32)c1)c1ccc(N2CCOCC2)c(C(F)(F)F)c1`, with 7.93% (active); and `O=C1N(Cc2ccccc2Cl)c2ccccc2C12NN=C(c1ccccc1)S2` (stereo not given), with 50.8%.

Consider `COc1cc(C2CC(c3ccccc3)=NN2C=O)ccc1Oc1ccnc2cc(Cl)ccc12` (stereo not given), for which the growth is 49.9%. Turning to `N/C(=N\OC(=O)c1ccccc1)C(Cc1ccccc1)C(=O)NOC(=O)c1ccccc1` (stereo not given), the growth was 24.2%. For the compound `COc1cnc2c(c1)C(=O)c1c-2n(CCCNC(C)C)c(=O)c2cc(Cl)ccc12`, the growth was -71.7% (active).

On to `CC(=O)O[C@@H]1CC2C(C)(C)CCCC2(C)C2=C1C(=O)C(C(C)C)=CC2=O` (stereo not given in full), for which the growth was -48.7% (active).

Regarding `O=C1Nc2ccccc2/C1=C\c1nc(C2CCN(S(=O)(=O)c3ccc(F)cc3)CC2)n2ccccc12`, the growth was 65.8%. Take `CCc1onc(-c2ccc(OC)cc2)c1-c1ccccc1OCCN(CC)CC`: the growth is 93.1%.

With `COc1cc([N+](=O)[O-])cc(OC)c1OC`, the growth is 108%. Consider `Cn1cnc([N+](=O)[O-])c1S(=O)(=O)Oc1ccccc1`, for which the growth is 100%.

Take `COc1cccc(-c2nc3sccn3c2-c2ccnc(NCCN3CCCN(C)S3(=O)=O)n2)c1`: the growth was 100%.

As for `COc1cc(CN2CCC(N3CCCC3=O)c3ccccc32)cc(OC)c1OC` (stereo not given), the growth is 97.1%. On to `CC(C)c1cccc(C#N)c1`, for which the growth was 111%. `c1ccc2oc(-c3cnc4nonc4n3)cc2c1`: the growth was 112%. Take `CC(=O)N1N=C(C2C(=O)N(C)C(=O)N(C)C2=O)CC1c1ccccc1C(=O)O` (stereo not given): the growth was 114%.

Take `COc1cc(CN(c2ccc(C)cc2)C2OC(=O)c3ccccc32)cc(OC)c1OC` (stereo not given): the growth was 17.1%. Take `O=C(Nc1ccncc1)C(=O)c1cn(S(=O)(=O)c2cccc(Cl)c2F)c2ccccc12`: the growth is 63.1%. `CC(C)c1ccc2c(c1)CCC1C2CCCC1(C)NCc1ccccc1` (stereo not given): the growth is 23.1%.

With `ClC1(Cl)C2CCCCCCC21` (stereo not given), the growth was 109%. On to `COc1cnc2c(c1)C(=O)c1c-2n(CCCN2CCNCC2)c(=O)c2cc(Cl)ccc12`, for which the growth is 11.8%. The value for `CC(=O)Oc1c(Cl)c(Cl)c(Cl)c(Cl)c1Cl` was 103%; that for `CCCC(CCC)(C(N)=O)C(=O)O` was 106%; that for `CCCCCc1c(C)[nH]c(/C=C2\N=C(c3ccc[nH]3)C=C2Oc2ccc(OC)cc2)c1C` was -90.9% [100 µM] (active).

Regarding `C=C1C(=O)O[C@H]2[C@H]1CC/C(COC(=O)NCc1[nH]nc3ccccc13)=C\CC[C@@]1(C)O[C@@H]21`, the growth is 55.8%. Turning to `Cc1c2c(cc3c1[nH]c1ccccc13)C=NCC2`, the growth is 87%. Then `CS(=O)(=O)c1ccc(C(=O)N/N=C/c2cccc3ccccc23)cc1`, with 50.8%; and `C#Cc1cccc(Nc2nc3cc([N+](=O)[O-])ccc3nc2Nc2ccc(O)cc2)c1`, with -36.3% (active).

As to `COc1ccc(N=C2CSc3nnc(-c4cc(F)c(Cl)cc4Cl)n3N2)cc1`, the growth is -12.3% (active). For the compound `NC(=O)N/N=C\c1ccc([N+](=O)[O-])o1`, the growth is 98.1%.

Consider `O=C(CCl)Nc1cc(O)c2c(c1)C(=O)c1cccc(O)c1C2=O`, for which the growth is -45.8% (active). The value for `C=C1C(=O)O[C@H]2[C@H]1CC/C(COC(=O)N[C@@H](Cc1c[nH]c3ccccc13)C(=O)OC)=C\CC[C@@]1(C)O[C@@H]21` was 74.6%. `COc1ccc(C(=O)OC2C(OC3C(O)COC(O[C@H]4C[C@H]5[C@@H]6CC=C7C[C@@H](O)CC[C@]7(C)[C@H]6CC[C@]5(C)[C@H]4[C@H](C)C(=O)CCC(C)C)C3OC(C)=O)OCC(O)C2O)cc1` (stereo not given in full): the growth was 24.1%.

`O=c1c2cc(Br)cc(Br)c2nc(-c2ccc(Cl)cc2)n1/N=C\c1ccccc1F`: the growth was 72.2%.

As for `CCCCSc1ncnc2c1ncn2C1CCCCO1` (stereo not given), the growth was 108%.

With `Cc1ccc(Nc2cccc3ccccc23)cc1`, the growth was 59.4%. Then `O=C(N/N=C/c1ccccc1O)c1ccncc1`, with 34.3%. Consider `c1cc2c(cc1-c1cnc3nonc3n1)OCO2`, for which the growth is 74.8%. As for `COc1cccc(NC(=O)OC(C)C)c1`, the growth was 103%. In the case of `COc1ccc(Nc2nc(N)nc3c(=O)[nH]ccc23)cc1`, the growth is 104%.
